Sa growth inh: inhibitors of Staphylococcus aureus growth at 42 °C. 170,000 compounds, 0.53% hits. relative growth, % (concentration not given with the values). S. aureus RN4220 growth, OD600, 20 h; stronger effect = lower value. AID 720641;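 active means relative growth at most 50% at the other temperature and 20+ points below 30 °C, or under 10% at both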
S aureus helic: blocks Staphylococcus aureus DNA helicase; purified S. aureus helicase, fluorescence unwinding assay; inhibition, % (test concentration not listed); 120,000 compounds, 0.05% hits; AID 485395; in the data active means inhibition above about 25%, passing the limit was not always enough;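 further: 0% = mean of negative control wells and 100% = mean of positive control wells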
* marks the source's active call; other numbers are inactive results; . = no result given; ! = not confirmed by another sample. Only a selection was taken, and hits are over-represented in it overall.

SMILES	Sa growth inh	S aureus helic
CCOC(=O)c1cn(CC)c2cc(N3CCCC3)c(F)cc2c1=O	89.3	13.0
O=C(O)c1cn(C2CC2)c2cc(N3CCN(C(=S)S)CC3)c(F)cc2c1=O	-0.9*	14.0
CCOc1cc2nccnc2cc1OCC	98.5	13.0
COc1ccc(-c2nnc(NC(=O)C3CC3)o2)cc1	77.5	1.0
CCOc1cccc(/C=N/NC(=O)c2ccncc2)c1O	95.4	5.0
CCOc1cc(C#N)c(NC(=O)c2cccs2)cc1OCC	103.1	17.0
Cc1ccc(C2=NC3(CCN(C(=O)OC(C)(C)C)CC3)NC2=S)cc1	86.0	1.0
Cc1c(-c2ccccc2)cc2ccccn12	4.3*	-18.0
N#CCOc1nc(OCC#N)nc(OCC#N)n1	27.6*	-9.0
N#Cc1ccc(OCC(=O)Nc2cc(-c3ccccc3)nn2-c2ccccc2)cc1	69.9	-8.0
CCN(C(=O)CSc1nnc(C)s1)c1ccccc1	86.3	7.0
CCOC(=O)N1CCC(NC(=O)c2cc3c(=O)oc4ccccc4c3s2)CC1	110.3	18.0
CCS(=O)(=O)c1ncc(Cl)c(C(=O)Nc2ccc(Cl)cc2)n1	1.8*	-5.0
Cc1ccc(C(c2c(O)ccc3ccccc23)N2CCOCC2)o1 (configuration not stated)	-0.6*	10.0
COc1ccc(CCN2COc3c(cc(Cl)c4cccnc34)C2)cc1OC	.	14.0
Cc1cccc(C(=O)Nc2cc3c(cc2C)n(C)c(=O)n3C)c1	79.6	.
N/C(CC(=O)NCc1ccccc1)=N\O	93.6	-12.0
Cc1cc(NS(=O)(=O)c2ccc(NS(=O)(=O)CC34CCC(CC3=O)C4(C)C)cc2)no1 (configuration not stated)	48.6*	-5.0
CCCCNC(=S)Nc1ccc(SC(F)F)cc1	0.6*	12.0
CCC(C)NC(=O)c1oc2ccc3c(c2c1C)C(=O)CC1(CCCC1)O3 (configuration not stated)	89.0	4.0
CCCCN(C(=O)Cn1ncc2c1-c1cc(C)ccc1OC2)C1CCN(C(C)=O)CC1	87.9	-13.0
NC(=O)N/N=C/c1ccc([N+](=O)[O-])o1	2.5*	.
CN1/C(=C/C=C/c2oc3ccccc3[n+]2C)Oc2ccccc21	-1.0*	-98.0
O=C(COC(=O)C1(c2ccc(Cl)cc2)CCCC1)NC1CC1	108.9	-7.0
CC(Nc1ccccc1)C(=O)O (configuration not stated)	70.3	11.0
SMILES	Sa growth inh	S aureus helic
Cc1cccc(C(=O)Sc2cccccc2=O)c1	-1.0*	0.0
CCOC(=O)c1oc2ccccc2c1CO	-0.7*	10.0
CC[n+]1c(-c2c(C)oc3cc(O)ccc3c2=O)csc1C	.	-19.0
CCCCc1cc(=O)oc2cc(C)cc(O)c12	27.2	2.0
CCN1/C(=C/C=C2\SC(=S)N(C)C2=O)Oc2ccccc21	88.1	-14.0
Cc1cc(C)nc(NS(=O)(=O)c2ccc(NS(=O)(=O)CC34CCC(CC3=O)C4(C)C)cc2)n1 (configuration not stated)	110.6	-13.0
CCN(CC(=O)Nc1cccc(OC)c1)C(=O)Cn1c(=O)cnc2ccccc21	74.6	-8.0
Cc1cc(C)c2c(N)nn(C)c2n1	99.1	-19.0
CCN(Cc1ccccc1)C(=O)Nc1c[nH]c2ccccc12	3.6*	-13.0
O=C(CSC(=S)N1CCCC1)NC1CCCCCC1	94.8	-13.0
CC1CN(Cc2csc(Nc3ccccc3)n2)CC(C)O1 (configuration not stated)	0.7*	12.0
Cc1cc(Nc2ncc(Cl)cc2Cl)n[nH]1	2.2*	2.0
NC1=NC(=O)C(CC(=O)Nc2ccc(N3CCCCC3)cc2)S1 (configuration not stated)	.	-10.0
COc1ccc(OCCOC(=O)c2cccc(C#N)c2)cc1	87.7	0.0
COc1cc(Cl)c(C)cc1-n1ccnc(NCCCOC(C)C)c1=O	113.5	9.0
CS(=O)(=O)c1sc(Br)c2c1C(=O)CCC2	100.6	.
COc1ccc2[nH]c(C)c(CCNCC(C)Cc3ccc4c(c3)OCO4)c2c1 (configuration not stated)	106.2	19.0
COC(=O)C1=C(C)NC(=O)C1(NS(=O)(=O)c1ccc(C)cc1)C(F)(F)F (configuration not stated)	72.3	4.0
Oc1ccc2c(c1)c(-c1ccccc1)nn2-c1ccccc1	19.7*	-26.0
Cc1sc2nc[nH]c(=O)c2c1-c1ccccc1	.	-4.0
Cc1ccccc1NC(=O)Nc1ccon1	111.5	18.0
CC1CCc2c(sc3ncn(CC(=O)N4CCCC4)c(=O)c23)C1 (configuration not stated)	109.3	6.0
CC1COc2c(N3CCN(C)CC3)c(F)cc3c(=O)c(C(=O)N4CCN(S(=O)(=O)c5ccccc5)CC4)cn1c23 (configuration not stated)	89.9	-9.0
C=C(C)C1Cc2cc(/C=C/C(=O)O)c(O)cc2O1 (configuration not stated)	0.5*	9.0
Cc1ccc(C(=O)OC2=C(c3ccccc3)C(=O)c3ccccc3C2=O)cc1	77.7	9.0
SMILES	Sa growth inh	S aureus helic
NC(=O)Cn1c(=O)n(-c2ccccc2)c(=O)c2ccc(C(=O)NCc3ccco3)cc21	88.4	-13.0
Cc1nc2cccnc2n1CCNC(=O)Nc1cccc2ccccc12	95.1	-12.0
COc1nc(OCC#N)nc(N(C)C)n1	96.4	4.0
CSc1c(-c2cccs2)c(N)nn1S(=O)(=O)c1ccccc1	80.4	.
CCCCS(=O)c1sc2nc(-c3cccs3)cc(-c3ccccc3)c2c1N (configuration not stated)	12.5*	8.0
CC(=O)[C@]1(O)Cc2c(O)c3c(c(O)c2[C@@H](O[C@H]2C[C@H](N)[C@H](O)[C@H](C)O2)C1)C(=O)c1ccccc1C3=O	0.4*	.
O=C1c2ccc(-c3nc4ccc(Br)cc4c(=O)o3)cc2C(=O)N1C1CCCCC1	100.6	13.0
Cc1ccc(S(=O)(=O)NC(C)C(=O)OCc2cc(=O)n3ccsc3n2)cc1 (configuration not stated)	84.5	12.0
COC(=O)C1=C(NC(=O)c2ccc(S(=O)(=O)N3CCCCC3)cc2)CCS1	100.1	18.0
Oc1ccc(CNc2cccc(Cl)c2)c2cccnc12	82.2	10.0
O=C(CC(=O)c1c(F)cccc1F)c1ccccc1O	123	.
COC1(NS(=O)(=O)c2ccc(C)cc2)C(C)=CC(=O)C=C1C	1.7*	23.0
Cc1ccc2oc(-c3ccccc3)cc(=NCCN(C)C)c2c1	112.1	37.0
O=C1C(=Cc2ccc(N3CCCC3)cc2)C(=O)c2ccccc21	61.8	-86.0
COC(c1cccs1)c1c(C)[nH]c2ccccc12 (configuration not stated)	2.0*	-8.0

From PubChem
